# Values joined by “and” are separate entries in the source; they are usually repeats but may differ in a detail not shown here. Equal entries are not always repeated.
# What was measured:
# Format in all cases: functional
# [1] = target: Solute carrier family 2, facilitated glucose transporter member 1 (Homo sapiens) (UniProt P11166); assay: ST_JUDE_LEISH: Cytotoxicity at 2uM final concentration against transgenic Leishmania Mexicana promastigotes LmGLUT1 that are glucose transport deficient and complemented with the human glucose transporter GLUT1. Activity is measured by DNA content using SYBR green in vitro
# Solute carrier family 2, facilitated glucose transporter member 1 (Homo sapiens), sequence (P11166 whole entry): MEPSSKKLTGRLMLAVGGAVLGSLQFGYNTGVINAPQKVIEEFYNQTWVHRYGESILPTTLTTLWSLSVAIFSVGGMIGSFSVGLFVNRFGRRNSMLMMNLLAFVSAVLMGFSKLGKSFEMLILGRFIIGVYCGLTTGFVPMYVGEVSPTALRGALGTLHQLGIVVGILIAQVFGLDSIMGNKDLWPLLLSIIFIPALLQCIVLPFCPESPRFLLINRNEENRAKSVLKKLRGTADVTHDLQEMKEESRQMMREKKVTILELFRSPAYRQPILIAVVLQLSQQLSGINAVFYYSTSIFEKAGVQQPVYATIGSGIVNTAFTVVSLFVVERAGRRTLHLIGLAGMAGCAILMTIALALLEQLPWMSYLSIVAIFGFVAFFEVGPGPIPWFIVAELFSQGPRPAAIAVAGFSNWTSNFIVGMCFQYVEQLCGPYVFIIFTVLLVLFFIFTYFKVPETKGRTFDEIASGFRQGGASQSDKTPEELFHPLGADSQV
# [2] = target: Hexose transporter 1 (Plasmodium falciparum) (UniProt O97467); assay: ST_JUDE_LEISH: Cytotoxicity at 2uM final concentration against transgenic Leishmania Mexicana promastigotes LmPfHT that are glucose transport deficient and complemented with the Plasmodium falciparum hexose transporter. Activity is measured by DNA content using SYBR green in vitro
# [3] = target: Glucose transporter (Leishmania mexicana) (UniProt O61059); assay: ST_JUDE_LEISH: Cytotoxicity at 2uM final concentration against transgenic Leishmania Mexicana promastigotes LmGT2 that are glucose transport deficient and complemented with the L. Mexicana glucose transporter 2. Activity is measured by DNA content using SYBR green in vitro
Compound,inhibition [1],inhibition [2],inhibition [3]
COc1ccc(NC(=O)[C@H](CC(C)C)Nc2cc(C)nc(NCCc3ccccc3)n2)cc1,3.57%,3.69%,1.94%
CC(C)(C)NCCN(Cc1ccc(-c2ccc(C(F)(F)F)cc2)cc1)C(=O)Cn1c(CCc2cccc(F)c2F)nc(=O)c2ccccc21,3%,5%,1.15%
CCNS(=O)(=O)c1ccc(Oc2ccc([N+](=O)[O-])cc2)cc1,0.11%,-1.31%,-1.68%
O=C(/C=C/c1ccc(Cl)c(Cl)c1)NC1CCN(Cc2cccc(O)c2)CC1,2.92%,4.2%,-2.96%
CN1CCN(CCCN(Cc2cccc(-c3ccc(CNC4CCCC4)cc3)c2)C(=O)/C=C/c2ccccc2)CC1,6.1%,7.29%,4.93%
COc1cccc(-c2csc(C(=O)NCC3CCN(Cc4ccc(C(C)(C)C)cc4)C3)c2)c1 (stereo unspecified),3.1%,-1.27%,2.46%
Oc1ccc(Cc2cc(Oc3c(I)cc(CCc4ncc[nH]4)cc3I)ccc2O)cc1,0.12%,1.92%,1.23%
Cc1[nH]c(C)c(-c2ccc(Oc3ccc(OC(F)(F)F)cc3)cc2)c(=O)c1Br,-1.24% and 1.98%,-1.18% and 1.4%,-2.31% and 2.01%
O=C(CSc1nccn1Cc1ccco1)Nc1cc(C(F)(F)F)ccc1Cl,13.1%,10.5%,9.28%
CN1CCc2ccc(NC(=O)Nc3ccc(-c4ccccc4)cc3)cc2C1,1.53%,0.83%,0.87%
NS(=O)(=O)c1cncc(-c2ccc3nccc(-c4cn[nH]c4)c3n2)c1,6.71%,7.77%,6.63%
c1ccc2c(Nc3ccc(Cc4ccc(Nc5c6ccccc6nc6ccccc56)cc4)cc3)c3ccccc3nc2c1,6.04%,6.65%,2.95%
